Results from the supplement of paper PMC10849652.
Of roughly 7,900 targets only a part is listed; those with a hit were picked by preference. About 0.6% of all pairs of compound and target were hits. Values without a mark were called inactive.

What was measured:
Experiment in all cases: log2 fold change, soluble protein after heating vs DMSO (PISA); higher = thermal stabilisation; K562 cells, 10 uM, 30 min; active = over 0.2 and 3.5 SD of the protein, either way, in both replicates (recomputed)
[1] = compound: COC1=CC=C(C=C1)CN2C=CC3=C2C=C(C=C3)C(=O)NO
Method in brief: (§1)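 K562 cells at 2×10^6 cells/mL were treated for 30 min with 10 μM compound, and aliquots were heated for 3 min over 48°C-58°C before pooling. Extraction used PBS with 0.5% NP-40 at 4°C, and soluble protein was the supernatant after 21,000xg for 90 min, measured by TMTpro 16plex LC-MS/MS with channel sums equalised. Thermal stability values, relative to control samples and from duplicates, are log2 fold changes.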

filanesib = compound: CON(C)C(=O)N1N=C(c2cc(F)ccc2F)S[C@@]1(CCCN)c1ccccc1 [filanesib]
Method in brief: as §1

zotarolimus = compound: CO[C@H]1C[C@@H]2CC[C@@H](C)[C@@](O)(O2)C(=O)C(=O)N2CCCC[C@H]2C(=O)O[C@H]([C@H](C)C[C@@H]2CC[C@H](n3cnnn3)[C@H](OC)C2)CC(=O)[C@H](C)/C=C(\C)[C@@H](O)[C@@H](OC)C(=O)[C@H](C)C[C@H](C)/C=C/C=C/C=C/1C [zotarolimus]
Method in brief: as §1

idasanutlin = compound: COc1cc(C(=O)O)ccc1NC(=O)[C@@H]1N[C@@H](CC(C)(C)C)[C@](C#N)(c2ccc(Cl)cc2F)[C@H]1c1cccc(Cl)c1F [idasanutlin]
Method in brief: as §1

alisertib = compound: COc1cc(Nc2ncc3c(n2)-c2ccc(Cl)cc2C(c2c(F)cccc2OC)=NC3)ccc1C(=O)O [alisertib]
Method in brief: as §1

[2] = compound: COc1cc2nc(-c3cc(F)ccc3O)nc(N[C@@H]3CNC[C@H]3C(C)(C)O)c2cc1OC
Method in brief: as §1

gefitinib = compound: COc1cc2ncnc(Nc3ccc(F)c(Cl)c3)c2cc1OCCCN1CCOCC1 [gefitinib]
Method in brief: as §1

[3] = compound: COc1cccc2cc(-c3nc([C@H]4CC[C@H](C(=O)O)CC4)n4ncnc(N)c34)[nH]c12
Method in brief: as §1

lapatinib = compound: CS(=O)(=O)CCNCc1ccc(-c2ccc3ncnc(Nc4ccc(OCc5cccc(F)c5)c(Cl)c4)c3c2)o1 [lapatinib]
Method in brief: as §1

pictilisib = compound: CS(=O)(=O)N1CCN(Cc2cc3nc(-c4cccc5[nH]ncc45)nc(N4CCOCC4)c3s2)CC1 [pictilisib]
Method in brief: as §1

[4] = compound: CS(=O)(=O)c1ccc(-c2cnc(N)c(C(=O)Nc3ccccc3)n2)cc1
Method in brief: as §1

crizotinib = compound: C[C@@H](Oc1cc(-c2cnn(C3CCNCC3)c2)cnc1N)c1c(Cl)ccc(F)c1Cl [crizotinib]
Method in brief: as §1

[5] = compound: C[C@@H]1COCCN1C2=NC(=NC(=C2)C3(CC3)S(=O)(=O)C)C4=C5C=CNC5=CC=C4
Method in brief: as §1

[6] = compound: C[C@H](C1=CC=C(C=C1)C(=O)NC2=C3C=CNC3=NC=C2)N
Method in brief: as §1

duvelisib = compound: C[C@H](Nc1ncnc2nc[nH]c12)c1cc2cccc(Cl)c2c(=O)n1-c1ccccc1 [duvelisib]
Method in brief: as §1

gandotinib = compound: Cc1cc(Nc2cc(CN3CCOCC3)c3nc(C)c(Cc4ccc(Cl)cc4F)n3n2)n[nH]1 [gandotinib]
Method in brief: as §1

tozasertib = compound: Cc1cc(Nc2cc(N3CCN(C)CC3)nc(Sc3ccc(NC(=O)C4CC4)cc3)n2)n[nH]1 [tozasertib]
Method in brief: as §1

[7] = compound: Cc1cc(SCc2sc(-c3ccc(C(F)(F)F)cc3)nc2C)ccc1OCC(=O)O
Method in brief: as §1

doramapimod = compound: Cc1ccc(-n2nc(C(C)(C)C)cc2NC(=O)Nc2ccc(OCCN3CCOCC3)c3ccccc23)cc1 [doramapimod]
Method in brief: as §1

ispinesib = compound: Cc1ccc(C(=O)N(CCCN)[C@@H](c2nc3cc(Cl)ccc3c(=O)n2Cc2ccccc2)C(C)C)cc1 [ispinesib]
Method in brief: as §1

Chain of UniProt O14976 (O14976 whole entry, looked up): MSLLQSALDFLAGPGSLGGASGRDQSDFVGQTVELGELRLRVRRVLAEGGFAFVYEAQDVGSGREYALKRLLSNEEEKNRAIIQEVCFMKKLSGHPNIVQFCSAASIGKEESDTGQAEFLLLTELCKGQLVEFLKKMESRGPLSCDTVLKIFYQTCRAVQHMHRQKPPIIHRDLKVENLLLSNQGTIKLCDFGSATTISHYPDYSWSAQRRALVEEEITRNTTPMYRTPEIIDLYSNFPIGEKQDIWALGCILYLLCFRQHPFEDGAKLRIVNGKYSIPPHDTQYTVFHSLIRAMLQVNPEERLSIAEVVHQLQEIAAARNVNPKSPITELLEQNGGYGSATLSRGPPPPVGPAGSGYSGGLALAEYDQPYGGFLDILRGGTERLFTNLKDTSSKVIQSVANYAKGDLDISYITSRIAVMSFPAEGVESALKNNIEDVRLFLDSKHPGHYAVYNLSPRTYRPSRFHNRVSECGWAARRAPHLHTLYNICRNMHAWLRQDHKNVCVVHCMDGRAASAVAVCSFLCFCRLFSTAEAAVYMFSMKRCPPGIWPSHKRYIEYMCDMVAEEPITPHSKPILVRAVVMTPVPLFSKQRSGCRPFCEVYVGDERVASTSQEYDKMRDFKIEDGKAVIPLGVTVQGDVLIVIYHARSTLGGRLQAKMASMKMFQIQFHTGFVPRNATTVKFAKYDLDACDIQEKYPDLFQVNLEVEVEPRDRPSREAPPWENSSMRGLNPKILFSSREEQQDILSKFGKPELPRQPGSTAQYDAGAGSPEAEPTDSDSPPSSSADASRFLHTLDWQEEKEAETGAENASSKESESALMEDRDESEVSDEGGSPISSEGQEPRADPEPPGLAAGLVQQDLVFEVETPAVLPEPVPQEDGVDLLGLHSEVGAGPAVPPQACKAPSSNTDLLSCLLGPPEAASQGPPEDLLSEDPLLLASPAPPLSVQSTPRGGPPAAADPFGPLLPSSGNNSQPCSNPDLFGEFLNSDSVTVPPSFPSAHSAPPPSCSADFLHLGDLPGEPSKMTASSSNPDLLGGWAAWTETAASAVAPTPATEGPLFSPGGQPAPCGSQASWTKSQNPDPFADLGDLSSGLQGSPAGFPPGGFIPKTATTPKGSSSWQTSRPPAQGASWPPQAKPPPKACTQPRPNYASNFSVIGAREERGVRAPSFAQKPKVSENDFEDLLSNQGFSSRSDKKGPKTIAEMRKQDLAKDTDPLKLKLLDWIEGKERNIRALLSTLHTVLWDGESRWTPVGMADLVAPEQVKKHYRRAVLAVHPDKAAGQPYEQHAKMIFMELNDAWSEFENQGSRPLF
Chain of UniProt Q9P2H3 (Q9P2H3 whole entry, looked up): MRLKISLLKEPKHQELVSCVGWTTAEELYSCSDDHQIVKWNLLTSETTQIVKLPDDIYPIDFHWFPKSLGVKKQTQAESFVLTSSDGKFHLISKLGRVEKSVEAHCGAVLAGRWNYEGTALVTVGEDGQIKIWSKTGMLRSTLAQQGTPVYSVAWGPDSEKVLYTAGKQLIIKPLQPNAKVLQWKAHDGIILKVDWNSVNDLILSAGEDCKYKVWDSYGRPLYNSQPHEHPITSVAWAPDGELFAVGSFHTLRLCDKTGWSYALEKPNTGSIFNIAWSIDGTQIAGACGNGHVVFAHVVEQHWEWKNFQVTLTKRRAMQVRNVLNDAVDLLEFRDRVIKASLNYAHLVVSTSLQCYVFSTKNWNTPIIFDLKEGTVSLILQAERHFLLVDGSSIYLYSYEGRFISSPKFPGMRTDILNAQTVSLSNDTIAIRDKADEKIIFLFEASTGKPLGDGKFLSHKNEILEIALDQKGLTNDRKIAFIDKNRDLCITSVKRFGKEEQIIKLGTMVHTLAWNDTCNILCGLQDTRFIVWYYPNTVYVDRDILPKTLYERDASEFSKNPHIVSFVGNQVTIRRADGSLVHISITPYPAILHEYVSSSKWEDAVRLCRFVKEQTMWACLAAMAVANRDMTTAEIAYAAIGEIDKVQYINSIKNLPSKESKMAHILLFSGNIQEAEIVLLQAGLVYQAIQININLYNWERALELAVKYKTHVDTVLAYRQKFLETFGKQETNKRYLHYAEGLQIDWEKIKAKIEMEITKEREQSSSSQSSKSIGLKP
Chain of UniProt Q92538 (Q92538 whole entry, looked up): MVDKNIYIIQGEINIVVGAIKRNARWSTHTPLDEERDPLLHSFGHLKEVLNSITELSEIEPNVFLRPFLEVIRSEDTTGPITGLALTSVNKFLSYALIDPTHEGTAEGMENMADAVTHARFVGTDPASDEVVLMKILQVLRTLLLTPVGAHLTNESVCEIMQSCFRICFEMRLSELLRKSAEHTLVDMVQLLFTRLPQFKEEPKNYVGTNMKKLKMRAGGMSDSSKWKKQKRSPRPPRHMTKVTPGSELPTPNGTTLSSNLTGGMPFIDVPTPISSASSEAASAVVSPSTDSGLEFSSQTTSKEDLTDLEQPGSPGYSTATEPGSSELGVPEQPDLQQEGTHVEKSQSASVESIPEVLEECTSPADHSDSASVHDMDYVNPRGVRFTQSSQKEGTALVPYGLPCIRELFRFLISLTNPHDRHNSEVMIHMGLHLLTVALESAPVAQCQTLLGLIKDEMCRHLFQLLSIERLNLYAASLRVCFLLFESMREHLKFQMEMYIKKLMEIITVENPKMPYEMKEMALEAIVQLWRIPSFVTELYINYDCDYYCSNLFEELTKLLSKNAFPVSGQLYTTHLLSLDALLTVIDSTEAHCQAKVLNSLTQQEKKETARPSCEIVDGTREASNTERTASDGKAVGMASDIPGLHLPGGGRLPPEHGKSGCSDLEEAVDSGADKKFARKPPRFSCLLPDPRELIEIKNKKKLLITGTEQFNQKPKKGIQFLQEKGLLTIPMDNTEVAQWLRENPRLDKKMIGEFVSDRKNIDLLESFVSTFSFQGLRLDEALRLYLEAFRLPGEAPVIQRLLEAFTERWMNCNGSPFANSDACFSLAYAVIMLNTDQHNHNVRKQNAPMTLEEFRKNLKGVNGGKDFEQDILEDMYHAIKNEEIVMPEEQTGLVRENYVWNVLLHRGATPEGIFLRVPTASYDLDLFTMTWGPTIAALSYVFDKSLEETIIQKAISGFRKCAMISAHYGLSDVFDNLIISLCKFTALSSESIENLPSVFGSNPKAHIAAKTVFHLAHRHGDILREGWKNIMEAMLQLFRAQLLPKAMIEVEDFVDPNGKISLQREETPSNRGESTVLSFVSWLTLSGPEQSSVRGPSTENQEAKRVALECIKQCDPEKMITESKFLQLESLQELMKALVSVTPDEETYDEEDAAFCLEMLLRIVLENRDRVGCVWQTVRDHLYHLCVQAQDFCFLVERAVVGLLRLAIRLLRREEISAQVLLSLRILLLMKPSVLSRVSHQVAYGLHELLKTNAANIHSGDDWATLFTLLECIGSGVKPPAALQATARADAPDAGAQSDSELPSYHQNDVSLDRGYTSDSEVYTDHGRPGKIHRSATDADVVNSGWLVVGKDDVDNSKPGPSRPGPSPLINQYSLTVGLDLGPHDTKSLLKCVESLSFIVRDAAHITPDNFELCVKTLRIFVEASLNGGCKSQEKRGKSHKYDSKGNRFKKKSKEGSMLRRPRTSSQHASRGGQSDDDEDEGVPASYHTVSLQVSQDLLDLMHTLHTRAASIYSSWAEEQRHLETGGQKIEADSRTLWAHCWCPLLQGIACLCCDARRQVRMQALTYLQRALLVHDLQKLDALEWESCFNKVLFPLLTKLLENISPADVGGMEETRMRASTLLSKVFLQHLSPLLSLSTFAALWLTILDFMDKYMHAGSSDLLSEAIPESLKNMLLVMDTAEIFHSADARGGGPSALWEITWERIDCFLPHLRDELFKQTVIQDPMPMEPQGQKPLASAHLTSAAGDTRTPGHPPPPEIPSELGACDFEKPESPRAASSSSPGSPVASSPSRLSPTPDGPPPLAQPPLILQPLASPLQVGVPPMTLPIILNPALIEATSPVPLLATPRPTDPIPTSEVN
Chain of UniProt Q9H0R4 (Q9H0R4 whole entry, looked up): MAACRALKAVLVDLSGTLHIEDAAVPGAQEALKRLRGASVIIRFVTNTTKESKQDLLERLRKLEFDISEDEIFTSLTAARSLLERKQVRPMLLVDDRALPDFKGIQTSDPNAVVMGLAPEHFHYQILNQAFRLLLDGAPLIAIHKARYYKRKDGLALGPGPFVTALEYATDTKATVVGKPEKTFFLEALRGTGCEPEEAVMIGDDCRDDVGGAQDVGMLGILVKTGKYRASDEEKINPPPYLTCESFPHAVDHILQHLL
Chain of UniProt P15586 (P15586 whole entry, looked up): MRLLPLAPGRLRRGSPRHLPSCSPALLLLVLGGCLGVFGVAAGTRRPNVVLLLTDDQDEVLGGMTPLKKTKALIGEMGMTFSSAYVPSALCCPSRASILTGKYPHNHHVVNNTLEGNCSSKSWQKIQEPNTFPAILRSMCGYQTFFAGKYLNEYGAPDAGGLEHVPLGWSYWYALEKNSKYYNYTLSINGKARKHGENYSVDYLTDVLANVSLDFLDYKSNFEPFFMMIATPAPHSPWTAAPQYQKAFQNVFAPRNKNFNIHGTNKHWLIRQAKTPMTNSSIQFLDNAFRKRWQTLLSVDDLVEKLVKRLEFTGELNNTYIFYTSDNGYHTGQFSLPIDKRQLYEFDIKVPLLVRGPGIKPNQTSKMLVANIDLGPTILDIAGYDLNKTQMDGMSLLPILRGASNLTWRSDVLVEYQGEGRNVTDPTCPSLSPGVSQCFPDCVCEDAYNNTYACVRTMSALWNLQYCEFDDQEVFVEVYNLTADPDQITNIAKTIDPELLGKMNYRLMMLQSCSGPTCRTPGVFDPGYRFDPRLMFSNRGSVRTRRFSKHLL
Chain of UniProt P05114 (P05114 whole entry, looked up): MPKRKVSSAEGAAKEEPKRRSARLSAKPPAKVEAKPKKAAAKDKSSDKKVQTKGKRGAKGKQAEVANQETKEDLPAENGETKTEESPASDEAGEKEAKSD
Chain of UniProt P09211 (P09211 whole entry, looked up): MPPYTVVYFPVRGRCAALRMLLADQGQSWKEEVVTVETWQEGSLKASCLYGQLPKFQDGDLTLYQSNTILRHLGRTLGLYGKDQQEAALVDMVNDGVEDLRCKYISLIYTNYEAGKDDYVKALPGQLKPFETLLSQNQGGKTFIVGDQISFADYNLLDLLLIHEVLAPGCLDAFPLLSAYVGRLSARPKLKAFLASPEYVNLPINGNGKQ

| Target | log2 fold change [1] | log2 fold change (filanesib) | log2 fold change (zotarolimus) | log2 fold change (idasanutlin) | log2 fold change (alisertib) | log2 fold change [2] | log2 fold change (gefitinib) | log2 fold change [3] | log2 fold change (lapatinib) | log2 fold change (pictilisib) | log2 fold change [4] | log2 fold change (crizotinib) | log2 fold change [5] | log2 fold change [6] | log2 fold change (duvelisib) | log2 fold change (gandotinib) | log2 fold change (tozasertib) | log2 fold change [7] | log2 fold change (doramapimod) | log2 fold change (ispinesib) |
| --- | --- | --- | --- | --- | --- | --- | --- | --- | --- | --- | --- | --- | --- | --- | --- | --- | --- | --- | --- | --- |
| GNB2 (UniProt P62879) | -0.051 | 0.034 | -0.006 | -0.058 | -0.068 | 0.089 | 0.085 | -0.071 | 0 | 0.13 | 0.084 | 0.134 | 0.024 | -0.13 | 0.046 | -0.095 | 0.017 | 0 | 0.009 | 0.062 |
| GNS (UniProt P15586) | -0.014 | -0.041 | -0.05 | -0.002 | -0.034 | -0.011 | 0.017 | 0.039 | -0.024 | 0.014 | 0.001 | -0.115 | 0.046 | -0.032 | 0.016 | 0.061 | 0.014 | -0.028 | 0.016 | -0.021 |
| IFRD2 isoform 2 (UniProt Q12894) | -0.073 | 0.008 | 0.24 | 0 | -0.278 | -0.219 | 0.128 | 0.508 (active) | 0.037 | 0.336 | 0.352 | -0.047 | 0.396 | -0.035 | 0.024 | 0.155 | -0.123 | -0.059 | 0.052 | 0.089 |
| FUCA1 (UniProt P04066) | -0.014 | -0.057 | -0.025 | -0.044 | -0.004 | -0.113 | 0.003 | 0.1 | 0.047 | 0 | 0.019 | -0.079 | 0.031 | -0.049 | 0.007 | 0 | -0.007 | -0.044 | 0.021 | -0.007 |
| GIGYF2 (UniProt Q6Y7W6) | 0.005 | 0.008 | 0.016 | 0 | -0.023 | 0.07 | -0.043 | -0.026 | -0.016 | -0.027 | 0.005 | -0.084 | 0.083 | 0 | 0.006 | -0.03 | -0.012 | 0.114 | -0.028 | -0.179 |
| GBF1 (UniProt Q92538) | -0.005 | 0.038 | 0.008 | -0.037 | -0.013 | 0.025 | -0.012 | -0.054 | -0.036 | -0.036 | -0.032 | -0.131 | 0.023 | 0.08 | -0.028 | -0.197 | 0.039 | 0.041 | 0.059 | 0.012 |
| HMGN2 (UniProt P05204) | 0.01 | -0.043 | -0.048 | 0.041 | -0.028 | 0.073 | 0.046 | 0.09 | -0.051 | -0.264 | -0.093 | 0.051 | -0.201 | -0.019 | -0.062 | -0.212 | -0.031 | -0.058 | -0.1 | -0.048 |
| HLTF (UniProt Q14527) | -0.027 | -0.004 | -0.042 | -0.049 | 0.008 | 0.081 | 0.334 (active) | -0.126 | 0.013 | 0.007 | -0.034 | 0.045 | -0.143 | 0.006 | -0.006 | -0.078 | -0.023 | 0.063 | -0.003 | 0.006 |
| HMGN1 (UniProt P05114) | 0.01 | 0.044 | -0.034 | 0.026 | -0.04 | 0.059 | -0.07 | 0.026 | -0.09 | -0.003 | -0.067 | 0.055 | -0.034 | 0.058 | -0.045 | 0.094 | 0.015 | -0.027 | 0.013 | -0.042 |
| GSTP1 (UniProt P09211) | -0.033 | -0.038 | 0.004 | -0.033 | -0.003 | -0.003 | 0.021 | 0.069 | -0.032 | 0.035 | 0.023 | 0.038 | 0.033 | -0.067 | 0.037 | -0.005 | -0.008 | 0 | -0.019 | 0.058 |
| HADHB (UniProt P55084) | 0.248 | 0.094 | 0.038 | -0.263 | -0.026 | 0.217 | 0.17 | -0.085 | 0.086 | 0.383 | -0.087 | 0.109 | 0.099 | -0.023 | 0.229 | 0.083 | -0.112 | 0.138 | 0.167 | 0.199 |
| HOMER1 (UniProt Q86YM7) | 0.168 | 0.051 | 0.043 | 0.011 | -0.083 | -0.023 | 0.086 | -0.042 | 0.073 | -0.001 | -0.011 | -0.015 | 0.071 | -0.014 | 0.024 | -0.068 | 0.046 | -0.002 | 0.027 | 0.083 |
| HDHD2 (UniProt Q9H0R4) | 0.048 | -0.097 | -0.027 | 0.006 | -0.06 | -0.007 | 0.024 | 0.085 | -0.03 | -0.011 | -0.11 | -0.031 | -0.01 | 0.001 | -0.019 | 0 | -0.039 | -0.023 | -0.081 | 0.004 |
| IFT80 isoform 3 (UniProt Q9P2H3) | -0.128 | -0.043 | 0.003 | -0.066 | -0.039 | 0.01 | -0.07 | 0.04 | -0.038 | 0.034 | -0.019 | -0.01 | 0.069 | -0.031 | 0.057 | 0.053 | -0.071 | 0.05 | 0.069 | -0.051 |
| GAK (UniProt O14976) | -0.013 | 0.024 | 0.033 | -0.748 | -0.025 | 1.44 | 0.84 | -0.107 | 0.143 | 0.226 | 0.49 | 0.115 | -0.081 | 1.26 | -0.245 | 0.02 | 0.223 | -0.121 | 0.206 | -0.157 |
| HNRNPUL2 (UniProt Q1KMD3) | -0.012 | 0.156 | -0.015 | 0.083 | -0.026 | 0.105 | -0.02 | 0.005 | -0.018 | 0.035 | -0.092 | -0.033 | -0.05 | 0.123 | -0.096 | -0.005 | -0.058 | 0.015 | 0.041 | 0.004 |
